The source of these data is PubChem BioAssay (NCI).

The panel holds about 83,000 compounds, 20% with a hit somewhere; the sample as a whole holds those more often.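 Step 1: grow cells in 96-well plates. Step 2: add test compound at a single concentration. Step 3: incubate 48 h. Step 4: record percent growth.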 The source made the active and inactive calls. Rule for the calls: active = growth percent below 10; inactive = the rest.

The assay has as its system MDA-MB-468 breast. As to the kind of experiment: NCI-60 one-dose screen, 48 h (100 = growth as untreated, 0 = no growth, -100 = all killed). As to conditions: 10 µM unless noted.
`CCN1CCN(C(=S)SCC(=O)Nc2nc3ccc(OC)cc3s2)CC1`: the growth was 97.7% (inactive).
Turning to `Cc1ccc(C(C)C)cc1C(=O)C[n+]1ccccc1`, the growth is 107% (inactive).
As for `O=C(Nc1ccc(Nc2ncnc3sc4c(c23)CCOC4)cc1)Nc1ccc(Cl)c(C(F)(F)F)c1`, the growth is 83.5% (inactive).
